High-throughput results (PubChem BioAssay)
Marburg entry inh – qHTS for inhibitors of binding or entry into cells for Marburg Virus; Potency, µM (titrated, usually from 37.8 µM), inactives show at the highest dose activity change, negative = inhibition, most hits filed as inhibitors; 1.8% of 300,000 active; Marburg virus pseudotyped entry inhibition, cell reporter; calls by dose curve; tested in HEK293 cells; also: potency is read from the fitted curve at half-maximal effect
FMDV antiviral – High Throughput Screening for Foot and Mouth Disease Virus Antivirals; FMDV antiviral cell-based qHTS; Potency, µM (highest dose often 57.9 µM), inactives show at the top dose activity change, negative = inhibition, hits mostly inhibitors; 1.2% of 410,000 active; calls by dose curve; tested in HEK293T cells; also: read-out not given here; potency is read from the fitted curve at half-maximal effect; nearly all actives have a fitted effect of over 45% in size
VACV Venus inh – qHTS for Stage-Specific Inhibitors of Vaccinia Orthopoxvirus: Venus Reporter Primary qHTS; Potency, µM (highest dose often 36.5 µM), for inactives: at the top dose activity change, negative = inhibition, most hits filed as inhibitors; 0.46% of 330,000 active; Vaccinia virus Venus reporter expression, fluorescence; calls by dose curve; tested in A549 cells; also: potency is read from the fitted curve at half-maximal effect; nearly all actives have a fitted effect of over 30% in size
Vaccinia mCherry – qHTS for Stage-Specific Inhibitors of Vaccinia Orthopoxvirus: mCherry Reporter Primary qHTS; Vaccinia virus mCherry reporter infection, fluorescence; Potency, µM (doses to about 36.5 µM), for the others: at the highest dose activity change, negative = inhibition, most hits filed as inhibitors; 0.63% of 310,000 active; calls by dose curve; tested in A549 cells; also: potency is read from the fitted curve at half-maximal effect; nearly all actives have a fitted effect of over 35% in size
HCMV antiviral – qHTS Assay for inhibitors of the human cytomegalovirus (HCMV); HFF cells, HCMV-luciferase reporter, 72 h; active compounds read low; activity change, negative = inhibition, % at 57.5 µM; 4.5% of 410,000 active; in the data active = activity change below about -60%; inconclusive = no clear call, values can overlap the other calls; inactive = above about -39%
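Steps: HFFs plated, 16 h 37C; compounds added; HCMV-luciferase added to MOI 1 PFU/cell; 72 h 37C; OneGlo reagent, 5 min room temperature; luminescence read, normalized to controls.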
Lassa entry inh – qHTS for Inhibitors of binding or entry into cells for Lassa Virus | Lassa virus pseudotype entry inhibition, cell reporter | Potency, µM (top dose mostly 37.9 µM), inactives show top-dose activity change, negative = inhibition, hits mostly inhibitors | 1.2% of 300,000 active; calls by dose curve; tested in HEK293 cells; also: potency is read from the fitted curve at half-maximal effect; nearly all actives have a fitted effect of over 50% in size
* marks the source's active call; other numbers are inactive results; i = inactive; ? = inconclusive; / = no result shown; ! = not confirmed by another sample; [ ] = remark or other dose. In the library only some 6.5% were active in any assay of this set; here they are far more common. % is scaled to controls: 0 for no effect and ±100 for the full control effect.

SMILES | Marburg entry inh | FMDV antiviral | VACV Venus inh | Vaccinia mCherry | HCMV antiviral | Lassa entry inh
COc1ccc(N=C2NC(=O)C(CC(=O)NCCc3ccc(OC)c(OC)c3)S2)cc1 (centres undefined) | 15%[46.1 µM] | -5% | -14% | -1% | -21 | ?
C[C@@](N)(C(=O)O)[C@@H]1C[C@@H]1C(=O)O | / | 40µM* | -3% | i | / | /
CC(C)(C)NC(=O)/C(=C/c1ccco1)c1ccccc1 | -5% | -21% | 9% | i | 29 | 11%
Cc1nn(C)c(C)c1CN(C)S(=O)(=O)c1ccc2ccccc2c1 | ? | -1% | ? | ? | -82* | ?
CC1(C)Cc2ccccc2C(/C(=N/O)C(N)=O)=N1 | 3% | -26% | -11% | -1% | 62 | 28%
COc1ccc(CCNc2nc3c(c(=O)n(C)c(=O)n3C)n2Cc2ccc(F)cc2)cc1OC | 6.3µM* | 16µM* | -16% | ? | -90* | ?
Cn1c(-c2ccncc2)nc2cc(C(=O)N3CCCC3c3nccs3)cc(NC(=O)C3CCC3)c21 (centres undefined) | / | -5% | 3% | -9% | / | /
Cc1nn(-c2ccccc2)c(-c2ccccc2)c1C(=O)O | 26% | -16% | 5% | / | -67* | 1%
COC(=O)c1cc(CSc2nc3ccccc3c(=O)n2C)oc1C | ? | ? | -5% | -14% | -74* | ?
CCc1ccc(NC(=S)NC2CCN(Cc3ccccc3)CC2)cc1 | ? | -25% | ? | ? | -77* | ?
COc1ccc(C(NC(=O)c2ccc(-c3ccccc3)cc2)c2ccccc2)cc1 (centres undefined) | -16% | 2% | -2% | -13% | -66* | ?
O=C(NCCc1ccc(Cl)cc1)c1ccc(Nc2nc3ccccc3n3nnnc23)cc1 | ? | ? | -29% | ? | -11 | ?
O=C(NCc1ccc(F)cc1)c1ccccc1OCc1ccccc1 | ? | ? | -21% | -2% | -63* | ?
Cn1cc(CN2CCCC(CO)(Cc3ccccc3)C2)c2ccccc21 (centres undefined) | 1µM* | ? | 3% | -16% | ? | ?
CCN(CC)c1ccc(CN(C)CCc2ccc(OC)c(OC)c2)cc1 | ? | -14% | -16% | -2% | -2 | ?
Cc1cccc(CN2CCC(Oc3ccc(C(=O)N4CCCCC4)cc3)CC2)c1 | / | -25% | / | / | 31 | /
COc1ccc(NC(=O)c2cnn(-c3ccc(C)c(C)c3)c2C2CCNCC2)cc1OC | / | -19% | -3% | -21% | -5 | 0%[46.1 µM]
CSc1nc(N(C)NC(=O)c2ccc(Cl)cc2)c2ccccc2n1 | ? | 0% | ? | -19% | -65* | ?
COc1ccc(C(=O)Cn2c(C)nc([N+](=O)[O-])c2Br)cc1 | -1% | ? | 7.9µM* | 3.5µM* | 13 | -11%
CCOC(=O)[C@]12Cc3ccc(C)cc3[C@H]1N(C1CCCCC1)C(=O)c1cc(OC)ccc12 | / | 28µM* | ? | ? | -103* | /
Cc1ccc2c(c1)N(C(=O)N1CCC(C(=O)NCCC3=CCCCC3)CC1)CC(C)O2 (centres undefined) | / | 0% | 2% | 8% | 3 | 3%[46.1 µM]
O=C(O)[C@H](Cc1c[nH]c2ccccc12)NS(=O)(=O)c1cccc2nsnc12 | 11% | / | / | / | / | /
Cc1cccc(C)c1NC(=O)C(Cl)=C(Cl)Cl | ? | 1% | -21% | ? | -89* | -4%
CN(C)c1cc(NC(=O)CN2CCCC2)c2ccccc2n1 | 10µM* | -10% | -2% | 7% | -5 | 6%[46.1 µM]
COCC(=O)N1CC(=O)N2[C@@H](CO)[C@@H](c3ccc(Br)cc3)[C@@H]2C1 | / | / | / | / | -20 | /
SMILES | Marburg entry inh | FMDV antiviral | VACV Venus inh | Vaccinia mCherry | HCMV antiviral | Lassa entry inh
Cc1ccc(S(=O)(=O)N(C)c2c(C)ccc(S(=O)(=O)N3CCN(C)CC3)c2C)cc1 | 12% | 1% | -26% | -13% | -3 | -1%
CCCCCCCc1cc2ccccc2c2c(C(=O)OCC)c(C(=O)OCC)c(C(=O)OCC)n12 | -5%[14.2 µM] | / | / | / | / | /
Cc1cc(C)nc(OC(=O)c2ccc(Cl)cc2Cl)n1 | / | / | / | / | -102* | /
COC(=O)C1=C(c2cccc(OCc3ccccc3)c2)C[C@@H]2CC[C@H]1N2C(=O)NCc1ccccc1OC | / | -7% | ? | ? | -88* | /
CCCN1C(=O)c2ccccc2NC1c1ccc(OC)cc1OC (centres undefined) | -7% | / | -9% | -2% | 53 | 5%
Cc1cc(C)c(O)c(-c2cc(C(=O)Nc3ccc(S(=O)(=O)N4CCOCC4)cc3)[nH]n2)c1 | ? | ? | 13µM* | 10µM* | -76* | ?
CC(C)c1ccc(NC(=O)c2cc([N+](=O)[O-])ccc2N2CCOCC2)cc1 | / | -25% | / | / | ? | /
Cc1ccccc1OCC(=O)Nc1nnc(COc2ccccc2)s1 | -6% | -4% | -18% | i | -79* | -6%
CCOC(=O)c1sc2nc(CC(=O)OC)nc(NCc3ccc(Cl)cc3)c2c1C | -9% | -29% | / | / | -107* | -5%
Nc1ncnc2c1ncn2C1CCCC1 | ? | -14% | -14% | 0% | -1 | 12%
Cc1cccc(N2CCN(C(=O)CN3CCSc4ccccc43)CC2C)c1 (centres undefined) | / | 0% | -3% | -8% | -6 | -21%[46.1 µM]
Cc1ccc(C(=O)NCC(=O)N(C)Cc2ccccc2C)s1 | / | 80% | -24% | -5% | 26 | /
CC(C)CC1OC(C(C)C)Cc2[nH]c(=S)[nH]c(=O)c21 (centres undefined) | / | 0% | 0.013µM* | / | ? | /
O=C(c1cc(-c2ccccc2)on1)N1CCCCCC1 | ? | 34% | -7% | 7% | 19 | 13µM*
NC(=O)[C@H]1CC2(CC(c3cccc(NC(=O)COc4ccc(Cl)cc4)c3)=NO2)CN1C(=O)c1ccc(Cl)cc1 (some centres undefined) | / | -28% | 11µM* | 11µM* | ? | /
Cc1cc(C)c2c(CN(C)Cc3ccccc3)cc(=O)oc2c1 | / | 53% | 0% | 31% | -31 | 10µM*
CCOC(=O)/C=C/[C@@H](CC(C)C)NC(=O)C(F)(F)F | / | / | / | / | -4 | /
CC(C)c1ccc(NC(=O)CN2CCN(c3ccccn3)CC2)cc1 | / | -5% | / | / | -35 | /
Cc1nn(Cc2ccccc2)c(C)c1C=C1C(=O)NC(=S)NC1=O | -9% | 14µM* | -3% | i | -1 | 2%
